This is an account of results in publication PMC5540273 (PLoS ONE, 2017).

Among the test systems are CSNK1G1; CSNK1G2; CSNK1G3; CSNK2A1; CSNK2A2; DAPK1; DAPK2; DAPK3.
Common to all, as to details: concentration: 1 μM, replicates: in singlicate; n = 1
The next experiment deals with T1, CTK.
T1 construct: gene MATK

In the next experiment the test system is T2, DCAMKL1.
T2 construct: gene DCLK1
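Also: KINOMEscan kinase panel screen.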

With `CCn1cnc2c(NCc3ccccc3)ncnc21` [SKF-96418], the “%Inh” value in the experiment with CSNK1G1 is 0%; in the experiment with CSNK1G2 it was 0%; in the experiment on CSNK1G3, 0%; in the experiment on CSNK2A1, 0%; with CSNK2A2, 0%; in the experiment with CTK, 34%. Moreover, the “%Inh” value was determined as 0% with DAPK1, 0% in the experiment with DAPK2, 11% with DAPK3 and 33% in the experiment with DCAMKL1.

Consider `COc1ccc(C)c(Nc2ccnc(Nc3ccc(-c4cnc[nH]4)cc3)n2)c1.Cl` [GW784041], for which the “%Inh” value in the experiment on CSNK1G1 stood at 15%; in the experiment on CSNK1G2, 0%; in the experiment with CSNK1G3, 8%; with CSNK2A1 it was 0%; with CSNK2A2 it was 5%; in the experiment with CTK, 0%. Further, the “%Inh” value with DAPK1 is reported as 7%; with DAPK2, 10%; with DAPK3, 6%; in the experiment on DCAMKL1, 7%.

On to `Cc1ccc(O)cc1Nc1ccnc2cc(-c3ccc(CN4CCCCC4)o3)ccc12` [GW557777], for which the “%Inh” value came out at 6% in the experiment on CSNK1G1; 5% with CSNK1G2; 7% in the experiment on CSNK1G3; 0% in the experiment on CSNK2A1; 0% with CSNK2A2; 27% with CTK. Further, the “%Inh” value in the experiment on DAPK1 is 16%; in the experiment with DAPK2, 3%; with DAPK3, 1%; with DCAMKL1, 25%.

For `CC(C)(C)c1ccc(C(=O)Nc2cn3cc(-n4ccnc4)ccc3n2)cc1`, the “%Inh” value with CSNK1G1 was 0%; with CSNK1G2, 12%; with CSNK1G3, 0%; in the experiment with CSNK2A1, 0%; in the experiment with CSNK2A2 it was 7%; with CTK, 24%. Moreover, the “%Inh” value with DAPK1 was found to be 0%; with DAPK2, 16%; with DAPK3, 2%; in the experiment with DCAMKL1 it was 29%.

With `Cc1ccc(C)c(NC(=O)Nc2ccc(C)c(-c3ccc(C(=O)Nc4ccncc4)cc3)c2)c1` [GSK1398473], the “%Inh” value in the experiment with CSNK1G1 turned out to be 3%; with CSNK1G2, 15%; with CSNK1G3 it was 32%; in the experiment on CSNK2A1, 15%; in the experiment on CSNK2A2, 0%; with CTK it was 0%. Further, the “%Inh” value in the experiment with DAPK1 came to 26%; in the experiment on DAPK2 it was 0%; in the experiment with DAPK3, 2%; in the experiment with DCAMKL1, 13%.

As to `CCn1c(-c2nonc2N)nc2c(-c3ccccc3)ncc(OCCCN)c21.O=C(O)C(F)(F)F.O=C(O)C(F)(F)F` [GSK260205], the “%Inh” value is given as 10% in the experiment on CSNK1G1; 0% in the experiment with CSNK1G2; 29% with CSNK1G3; 22% in the experiment with CSNK2A1; 31% with CSNK2A2; 0% with CTK. Besides, the “%Inh” value in the experiment with DAPK1 is reported as 10%; in the experiment with DAPK2, 2%; in the experiment with DAPK3 it was 25%; in the experiment with DCAMKL1, 0%.

In the case of `O=C(O)C(F)(F)F.O=c1[nH]ccc2nc(N[C@@H]3CCNC3)nc(Nc3ccc4c(c3)S(=O)(=O)CC4)c12` [GSK2181306], the “%Inh” value in the experiment on CSNK1G1 came out at 85%; in the experiment on CSNK1G2, 87%; with CSNK1G3, 94.4%; in the experiment with CSNK2A1, 99.2%; in the experiment on CSNK2A2 it was 99.9%; in the experiment with CTK, 16%. The “%Inh” value with DAPK1 amounted to 99.5%; with DAPK2, 97.8%; in the experiment with DAPK3, 99.6%; in the experiment with DCAMKL1, 95.7%.

Take `CCNc1nccc(-c2c(-c3ccc(F)cc3)ncn2C2CCN(C)CC2)n1`: the “%Inh” value with CSNK1G1 was determined as 7%; in the experiment with CSNK1G2, 1%; in the experiment with CSNK1G3 it was 0%; in the experiment on CSNK2A1, 44%; with CSNK2A2, 17%; with CTK, 100%. The “%Inh” value with DAPK1 was found to be 24%; in the experiment on DAPK2, 15%; in the experiment with DAPK3 it was 10%; in the experiment with DCAMKL1, 13%.

`CN(c1ccc(F)c(NC(=O)c2cccc(OC(C)(C)C#N)c2Cl)c1)c1ccc2nc(NC(=O)C3CC3)sc2n1`: the “%Inh” value is reported as 0% in the experiment on CSNK1G1; 12% in the experiment on CSNK1G2; 0% in the experiment on CSNK1G3; 35% in the experiment on CSNK2A1; 10% in the experiment on CSNK2A2; 13% with CTK. Further, the “%Inh” value came to 4% in the experiment on DAPK1, 0% in the experiment with DAPK2, 4% with DAPK3 and 0% in the experiment with DCAMKL1.

`CCOc1nccc(-c2c(-c3ccc(F)cc3)ncn2C2CCNCC2)n1` [SB-249175]: the “%Inh” value in the experiment on CSNK1G1 was 0%; in the experiment with CSNK1G2 it was 32%; in the experiment with CSNK1G3 it was 0%; in the experiment on CSNK2A1 it was 56%; in the experiment with CSNK2A2, 65%; in the experiment on CTK, 0%. The “%Inh” value in the experiment with DAPK1 was 0%; in the experiment on DAPK2, 0%; with DAPK3 it was 0%; with DCAMKL1 it was 25%.

In the case of `N#CC1(c2cccc(C(=O)Nc3cccc(Oc4ccc5nc(NC(=O)C6CC6)sc5n4)c3)c2)CC1`, the “%Inh” value is recorded as 0% in the experiment with CSNK1G1; 7% with CSNK1G2; 0% in the experiment with CSNK1G3; 0% in the experiment on CSNK2A1; 0% in the experiment on CSNK2A2; 0% in the experiment on CTK. Besides, the “%Inh” value turned out to be 0% in the experiment with DAPK1, 44% with DAPK2, 13% with DAPK3 and 3% in the experiment on DCAMKL1.

Regarding `O=C(Nc1c(F)cccc1F)c1cc(C(=O)c2ccccc2F)c[nH]1` [GSK1326180], the “%Inh” value in the experiment on CSNK1G1 is on record as 0%; with CSNK1G2, 0%; in the experiment on CSNK1G3, 21%; with CSNK2A1 it was 0%; in the experiment on CSNK2A2 it was 0%; with CTK, 0%. The “%Inh” value in the experiment with DAPK1 stood at 0%; in the experiment with DAPK2 it was 4%; in the experiment on DAPK3 it was 4%; in the experiment on DCAMKL1, 0%.

As for `Cc1ccc(-c2ccc3occ(-c4ccc(S(C)=O)cc4)c3c2)nn1` (stereo not shown), the “%Inh” value in the experiment on CSNK1G1 was 0%; in the experiment with CSNK1G2, 0%; in the experiment on CSNK1G3, 0%; in the experiment on CSNK2A1, 0%; in the experiment on CSNK2A2 it was 10%; in the experiment on CTK it was 0%. The “%Inh” value with DAPK1 worked out at 0%; in the experiment on DAPK2, 0%; with DAPK3, 0%; in the experiment with DCAMKL1, 4%.

As for `CN(C)c1ncnc2nc[nH]c12` [SKF-31736], the “%Inh” value in the experiment with CSNK1G1 is 3%; in the experiment on CSNK1G2, 0%; with CSNK1G3, 0%; with CSNK2A1 it was 0%; with CSNK2A2, 5%; with CTK it was 36%. Further, the “%Inh” value in the experiment on DAPK1 stood at 7%; with DAPK2, 3%; in the experiment on DAPK3, 20%; in the experiment with DCAMKL1 it was 32%.

In the case of `COc1cc(Nc2nccc(N3CCC(NC(=O)Nc4ccc5c(c4)OCO5)C3)n2)cc(OC)c1OC` (stereo not shown) [GSK1379766], the “%Inh” value in the experiment on CSNK1G1 came out at 10%; with CSNK1G2 it was 0%; in the experiment on CSNK1G3, 4%; in the experiment on CSNK2A1 it was 4%; with CSNK2A2, 16%; in the experiment with CTK, 0%. Besides, the “%Inh” value with DAPK1 was 5%; with DAPK2 it was 0%; in the experiment with DAPK3, 7%; with DCAMKL1 it was 7%.

Regarding `COc1cc(Nc2nccc(N3CCC(NS(=O)(=O)c4ccc(NC(C)=O)cc4)CC3)n2)cc(OC)c1OC` [GSK1379825], the “%Inh” value with CSNK1G1 is given as 0%; in the experiment on CSNK1G2, 0%; in the experiment with CSNK1G3, 0%; with CSNK2A1, 8%; in the experiment with CSNK2A2, 2%; in the experiment with CTK it was 0%. For the same compound, the “%Inh” value was 0% in the experiment on DAPK1, 0% in the experiment with DAPK2, 8% in the experiment on DAPK3 and 0% with DCAMKL1.

On to `Cc1ccc(NC(=O)c2ccnc(N3CCCCC3)c2)cc1-c1ccc(C(=O)NCC2CC2)cc1` [GW775610], for which the “%Inh” value in the experiment with CSNK1G1 amounted to 0%; in the experiment with CSNK1G2, 20%; in the experiment with CSNK1G3, 0%; in the experiment with CSNK2A1, 0%; in the experiment on CSNK2A2 it was 0%; in the experiment with CTK it was 25%. Also, the “%Inh” value in the experiment on DAPK1 is 100%; in the experiment on DAPK2 it was 0%; in the experiment on DAPK3, 12%; in the experiment with DCAMKL1, 0%.

Consider `CN(c1ccc(NC(=O)N2CCN(CCCN3CCOCC3)CC2)cc1)c1ccnc(Nc2ccc(CS(C)(=O)=O)cc2)n1.Cl` [GW830899], for which the “%Inh” value in the experiment on CSNK1G1 is 19%; in the experiment on CSNK1G2 it was 6%; in the experiment on CSNK1G3, 5%; in the experiment on CSNK2A1, 0%; in the experiment with CSNK2A2, 0%; in the experiment on CTK it was 0%. The “%Inh” value amounted to 4% in the experiment on DAPK1, 0% in the experiment on DAPK2, 0% in the experiment on DAPK3 and 0% with DCAMKL1.

As to `COc1cccc2c(-c3ccncc3)c(-c3ccc(F)cc3)nn12` [GW468513], the “%Inh” value was determined as 10% with CSNK1G1; 14% in the experiment on CSNK1G2; 31% with CSNK1G3; 11% with CSNK2A1; 12% in the experiment on CSNK2A2; 8% in the experiment on CTK. Moreover, the “%Inh” value is listed as 0% in the experiment on DAPK1, 0% with DAPK2, 21% in the experiment on DAPK3 and 0% in the experiment with DCAMKL1.

As for `Cl.O=C(Nc1ccc(Oc2ccc3[nH]c(NC(=O)c4ccco4)nc3c2)cc1)Nc1cc(C(F)(F)F)ccc1F` [GW683134], the “%Inh” value was 0% in the experiment with CSNK1G1; 0% with CSNK1G2; 7% in the experiment with CSNK1G3; 9% in the experiment with CSNK2A1; 0% with CSNK2A2; 6% in the experiment with CTK. For the same compound, the “%Inh” value in the experiment with DAPK1 turned out to be 3%; with DAPK2, 0%; with DAPK3 it was 20%; in the experiment with DCAMKL1, 19%.

Consider `CN1CCN(Cc2ccc(NC(=O)Nc3ccc(N(C)c4ccnc(Nc5ccc(CS(C)(=O)=O)cc5)n4)cc3)cc2)CC1.Cl` [GW827654], for which the “%Inh” value with CSNK1G1 is recorded as 0%; in the experiment with CSNK1G2 it was 0%; with CSNK1G3, 0%; with CSNK2A1 it was 100%; in the experiment on CSNK2A2 it was 22%; in the experiment with CTK, 16%. For the same compound, the “%Inh” value in the experiment on DAPK1 turned out to be 8%; with DAPK2, 0%; with DAPK3, 0%; with DCAMKL1, 44%.

For `Cn1cc(-c2ccc3c(c2)CCN3C(=O)Cc2cc(F)cc(F)c2F)c2c(N)ncnc21` [GSK2634140], the “%Inh” value is recorded as 23% in the experiment with CSNK1G1; 8% in the experiment on CSNK1G2; 18% in the experiment on CSNK1G3; 12% with CSNK2A1; 0% in the experiment on CSNK2A2; 0% in the experiment on CTK. In addition, the “%Inh” value in the experiment on DAPK1, in the experiment with DAPK2, with DAPK3 and in the experiment with DCAMKL1 was 0% in each case.
